Test [1] addresses T1, Aspartate--tRNA(Asp/Asn) ligase (Mycobacterium tuberculosis (strain ATCC 25618 / H37Rv)) (UniProt P9WFW3).
T1 sequence (whole entry): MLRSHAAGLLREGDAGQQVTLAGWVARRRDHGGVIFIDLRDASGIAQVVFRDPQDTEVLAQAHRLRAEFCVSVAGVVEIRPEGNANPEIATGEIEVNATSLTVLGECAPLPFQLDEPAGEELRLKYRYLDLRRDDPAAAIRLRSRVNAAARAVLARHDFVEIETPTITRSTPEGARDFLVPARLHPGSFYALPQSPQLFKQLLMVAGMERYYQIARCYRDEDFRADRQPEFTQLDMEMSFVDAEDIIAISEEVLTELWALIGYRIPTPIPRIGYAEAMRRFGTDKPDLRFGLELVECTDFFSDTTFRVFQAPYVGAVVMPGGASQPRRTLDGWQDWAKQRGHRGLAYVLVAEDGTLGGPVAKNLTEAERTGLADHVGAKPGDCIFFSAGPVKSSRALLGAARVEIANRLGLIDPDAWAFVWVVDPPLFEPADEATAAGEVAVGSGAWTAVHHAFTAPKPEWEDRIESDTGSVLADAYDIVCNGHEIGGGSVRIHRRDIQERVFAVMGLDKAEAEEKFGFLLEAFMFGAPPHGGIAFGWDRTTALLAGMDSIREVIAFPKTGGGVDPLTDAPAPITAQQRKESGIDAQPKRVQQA
The experiment in a line: Assay for Asp RNA synthetase-1 from Mycobacterium tuberculosis. In kind it is functional. Also noted: scale not given: direction of the effect not stated beside the values. Conditions: 30 µM.

Test [2] has as its target Shiga toxin 2 (Escherichia coli O157:H7) (UniProt P09385+P09386). The experiment in a line: E. coli 0.157:H7 Shiga Toxin SOP - stx2 screening assay. It counts as functional. Also noted: scale not given: direction of the effect not stated beside the values. Conditions: 30 µM.

Percent Effect data for 46 compounds are collected here from ChEMBL document CHEMBL3988442, “University of Dundee, Small-Polar-MMV Screening Library” (2021).

`Cn1cc(C(=O)NC2CCN(Cc3ccn(C)c(=O)c3)CC2)cn1`: the Percent Effect in test [1] is 1.68%; in test [2], -28%.

In the case of `COCc1nc(N(C)C)ncc1C(=O)Nc1ccn(C)n1`, the Percent Effect is -1.07% in test [1] and -19.2% in test [2].

For `c1cnn(CC2CN(Cc3noc(C4CC4)n3)CCO2)c1` (configuration not stated), the Percent Effect in test [1] worked out at 0.485%; in test [2], 5.97%.

Turning to `CCc1nc(CN(C)CC2CCN(CC(C)O)CC2)no1` (configuration not stated), the values for the Percent Effect in test [1] and in test [2] were -3.85% and 11%, respectively.

As to `CN(C)CCN1CCO[C@@H]2CN(C(=O)c3cccs3)CC[C@@H]2C1`, the Percent Effect in test [1] is 0.229%; in test [2], 4.93%.

`O=C1N(CC2CC2)CCC12CCN(c1ncccn1)CC2`: the Percent Effect in test [1] is 3.3%; in test [2] it was -4.25%.

With `CC(NC(N)=O)C(=O)N1CCCN(Cc2nccn2C(C)C)CC1` (configuration not stated), the Percent Effect in test [1] came to 0.509%; in test [2], 8.58%.

With `CNS(=O)(=O)Cc1ccc(CNC(=O)Nc2cccnc2)cc1`, the values for the Percent Effect in test [1] and in test [2] were -0.514% and -38.8%, respectively.

Turning to `Cc1ccc(CNC(=O)Nc2cc(C(F)(F)F)c[nH]c2=O)cn1`, the results for the Percent Effect in test [1] and in test [2] were -6.46% and 8.32%, respectively.

`COc1c(CNC2CCCc3ccccc32)c(C(C)C)nn1C` (configuration not stated): the Percent Effect in test [1] was -0.233%; in test [2] it was -10.1%.

As for `O=C(CCn1ccccc1=O)Nc1ccc(F)c(Cl)c1`, the Percent Effect was 5.06% in test [1] and -7.92% in test [2].

In the case of `Cc1cc(C)n(CC2CCCN2C(=O)c2ccc3c(c2)nnn3C)n1` (configuration not stated), the Percent Effect in test [1] is 5.23%; in test [2] it was -34.8%.

For `CNS(=O)(=O)Cc1ccc(CNC(=O)Nc2cn[nH]c2)cc1`, the Percent Effect is -0.228% in test [1] and -4.62% in test [2].

For `Cc1ccc(-c2nc(CN3CCCC(Cn4cncn4)C3)no2)cc1` (configuration not stated), the Percent Effect in test [1] is 1.64%; in test [2], -11.2%.

For the compound `CN(Cc1cc2c(cc1OC(F)F)OCO2)Cc1nccn1C`, the results for the Percent Effect in test [1] and in test [2] were 3.96% and 2.09%, respectively.

On to `CC(=O)NCCN1CCC(c2cccs2)CC1`, for which the Percent Effect in test [1] was -5.78%; in test [2], 1.86%.

Consider `O=C1CC2(CCCCC2)CC(=O)N1CC(O)COCc1ccc(Cl)cc1` (configuration not stated), for which the Percent Effect in test [1] came to 0.607%; in test [2] it was 11%.

On to `CCn1c(CN(C)C)nnc1C1CCN(Cc2ccccc2)CC1`, for which the Percent Effect in test [1] was -0.862%; in test [2] it was -23.5%.

Turning to `COCCc1noc(CN2CCOC(Cn3nc(C)cc3C)C2)n1` (configuration not stated), the Percent Effect was -2.55% in test [1] and -7.72% in test [2].

Take `CN1CCN(Cc2nnc(C3CCN(CC4CC4)CC3)n2C)CC1`: the Percent Effect in test [1] is -0.891%; in test [2] it was 2.65%.

Regarding `COc1ccc(NC(C)=O)c(N2CCN(C(C)=O)CC2)n1`, the Percent Effect in test [1] was 2.32%; in test [2], -15.1%.

Regarding `CCn1nc(C)cc1C(=O)Nc1cc(F)ccc1OCC1CCCO1` (configuration not stated), the Percent Effect in test [1] was -3.81%; in test [2], 34.1%.

For the compound `OCCN1CCOC2(CCCN(c3cccc(F)c3)C2)C1` (configuration not stated), the results for the Percent Effect in test [1] and in test [2] were -3.25% and -15.9%, respectively.

With `N#Cc1cccc(N2CC3(CCN(C(=O)c4cccnc4)C3)CC2=O)c1` (configuration not stated), the Percent Effect was 2.09% in test [1] and -13.7% in test [2].

On to `Cc1cc(-c2cnn(CCNC(=O)c3cccnc3)c2C2CC2)on1`, for which the Percent Effect in test [1] was 0.491%; in test [2], -2.62%.

In the case of `CCS(=O)(=O)N1CCc2c(cccc2NC(=O)NCCOC)C1`, the values for the Percent Effect in test [1] and in test [2] were 5.42% and 6.78%, respectively.

Take `CNC(=O)[C@H]1C[C@@H]2CN(C(=O)Nc3ccc(F)cc3)C[C@H]1O2`: the Percent Effect is -1.56% in test [1] and -24.2% in test [2].

For `CCc1c(C(=O)NCC(=O)OCC2CC2)cnn1-c1ccc(C)cc1`, the Percent Effect was -5.03% in test [1] and -6.36% in test [2].

As for `Cc1cnc(C(=O)N2C[C@@H]3CN(CC4CCCC4)CCO[C@@H]3C2)cn1`, the Percent Effect was -4.04% in test [1] and -21.5% in test [2].

With `Cc1cccc(C(=O)N2C[C@@H](OCc3cccnc3)[C@H]3OCCC[C@@H]32)n1`, the Percent Effect in test [1] is -2%; in test [2], -30.7%.

As for `CCCOc1ccc(CNC2CCCc3c2cnn3CC)cc1OC` (configuration not stated), the values for the Percent Effect in test [1] and in test [2] were -1.51% and -22.9%, respectively.

On to `CN(C)c1ccc(CC(=O)N[C@@H]2CCNC[C@H]2O)cc1`, for which the Percent Effect in test [1] stood at 3.77%; in test [2] it was 1.28%.

Take `COCC(=O)N1Cc2cn(C)nc2C(COc2cccnc2)C1` (configuration not stated): the Percent Effect is 0.598% in test [1] and -21.7% in test [2].

`O=C(c1ccncc1F)N1CCN(CC2CC2)c2ncccc2C1`: the Percent Effect in test [1] was 2.79%; in test [2], -37.6%.

Take `COCCCN(C)Cc1nc2c(cnn2C)c(=O)[nH]1`: the Percent Effect in test [1] is -1.71%; in test [2] it was -15.2%.

On to `c1cn2c(n1)CN(CC1CC1)CC(CN1CCOCC1)C2` (configuration not stated), for which the Percent Effect is 11.1% in test [1] and -18% in test [2].

As to `O=C(c1cccc2c1OCO2)N1CCCC1Cn1cccn1` (configuration not stated), the Percent Effect in test [1] amounted to 3.69%; in test [2], 29.5%.

For the compound `CS(=O)(=O)Cc1ccc(CNC(=O)c2cccnc2O)cc1`, the Percent Effect in test [1] was -6.68%; in test [2], -14.2%.

In the case of `CC(=O)c1c(F)cccc1N1CCC(CS(N)(=O)=O)CC1`, the Percent Effect was -3.49% in test [1] and -2.68% in test [2].

On to `COc1cccc(COCC(=O)N2CCN(CC(C)(C)O)CC2)c1`, for which the Percent Effect in test [1] was -1.7%; in test [2], 9.82%.

Take `CCN(CC)C(=O)c1nnn(Cc2ccccc2)c1OC`: the Percent Effect amounted to 0.348% in test [1] and 3.85% in test [2].

As to `CC(C)(C)C(=O)N1CCC2(COCc3cnc(N4CCOCC4)nc32)C1` (configuration not stated), the figures for the Percent Effect in test [1] and in test [2] were 3.22% and -15.4%, respectively.

On to `O=C(CCc1ccc(Br)cc1F)NS(=O)(=O)c1ccc2c(c1)OCCO2`, for which the Percent Effect was found to be 7.79% in test [1] and 13.8% in test [2].

For the compound `Cc1nc(C2CCCN(C(=O)c3ccc(Cn4cccn4)o3)C2)no1` (configuration not stated), the Percent Effect was -5.64% in test [1] and 12.3% in test [2].

As to `O=C(NCCCN1CCOCC1)c1ccn(-c2ccc3ccccn23)n1`, the values for the Percent Effect in test [1] and in test [2] were 3.71% and -18.9%, respectively.

As for `CCC(O)CN1CCN(C(=O)c2sccc2OC)CC1` (configuration not stated), the Percent Effect is 0.995% in test [1] and -39.9% in test [2].
